This is a sample that favours compounds with a hit; in the whole collection about 7.4% have one here.
FLuc modulator – firefly luciferase modulation, counter-screen for miR-21 project | purified FLuc, Km substrates, luminescence inhibition | Potency, µM (top dose mostly 57.5 µM), inactives show at the highest dose activity change, negative = inhibition, hits mostly inhibitors | hit rate 6.9% among 360,000 | AID 588342;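 further: plate controls were vehicle for no effect and reference inhibitor for full effect; nearly all actives have a fitted effect of over 55% in size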
Target sequence (P08659 whole entry, looked up): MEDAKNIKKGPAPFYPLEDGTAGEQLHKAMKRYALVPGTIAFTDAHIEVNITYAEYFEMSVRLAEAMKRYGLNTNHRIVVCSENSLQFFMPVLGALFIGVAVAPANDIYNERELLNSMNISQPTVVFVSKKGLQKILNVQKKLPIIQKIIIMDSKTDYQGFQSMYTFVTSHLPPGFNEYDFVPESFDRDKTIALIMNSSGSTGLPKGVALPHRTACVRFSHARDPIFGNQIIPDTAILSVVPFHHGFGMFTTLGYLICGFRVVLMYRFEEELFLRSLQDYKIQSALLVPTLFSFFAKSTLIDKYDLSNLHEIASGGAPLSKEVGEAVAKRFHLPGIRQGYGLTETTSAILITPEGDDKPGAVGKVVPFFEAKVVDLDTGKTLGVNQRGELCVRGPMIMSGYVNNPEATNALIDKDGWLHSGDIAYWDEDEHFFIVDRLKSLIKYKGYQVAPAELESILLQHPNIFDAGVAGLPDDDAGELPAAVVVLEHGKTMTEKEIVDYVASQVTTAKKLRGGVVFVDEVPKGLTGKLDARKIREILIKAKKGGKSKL
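Biochemical qHTS of compounds, final roughly 60 µM downward over six points, against 10 nM purified firefly luciferase using Km concentrations of substrates (10 uM D-luciferin, 10 uM ATP) in Tris acetate pH 7.5 buffer; luminescence output.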
p53 reactivation – mutant p53 re-activation in reporter cells; H1299 p53-A138V BP100-luciferase reporter, luminescence, 24 h; Potency, µM (highest dose often 92.2 µM), for inactives: at the highest dose activity change, positive = activation, hits mostly activators; hit rate 0.063% among 320,000; further: % of control where 0% means no effect; nearly all actives have a fitted effect of over 45% in size
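H1299 (p53-null), stable ts p53-A138V + BP100-Luc; 1000 cells/well, Opti-MEM/10% FBS; cpd 4 pt, 1:5; 24 h, 37 deg C, 5% CO2; detection reagent 10 min RT; luminescence.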
Rab9 prom act – Rab9 promoter activation | Huh7 Rab9 promoter-luciferase reporter, luminescence, 24 h | hit rate 2.8% among 320,000 | Potency, µM (doses to about 9.22 µM), without a hit: at the highest dose activation, negative = inhibition, hits mostly activators; further: % of control where 0% means no effect; nearly all actives have a fitted effect of over 60% in size
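Rab9 promoter-driven luciferase in stably transfected Huh7 cells; 1500 cells/well rested 2 h, exposed to compound in DMSO for 24 h at 37 °C, 5% CO2. Luminescence read 10 min after adding luciferase reagent at ambient temperature.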
ELG1 genotox – induces genotoxicity in HEK293T cells with luciferase-tagged ELG1; HEK293T ELG1-luciferase reporter, luminescence, 16 h; Potency, µM (series often up to 46 µM), for inactives: at the highest dose activity change, positive = activation, hits mostly activators; hit rate 1.3% among 330,000; AID 504466; further: % of control where 0% means no effect; nearly all actives have a fitted effect of over 60% in size
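Luminescence read-out: rising ELG1-luciferase signal, reflecting elevated ELG1 protein under genetic stress, flags genotoxic compounds. Cells were treated for 16 hr at 37 °C before ONE-Glo detection.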
SMN2 splice enh – increases expression of the SMN2 splice variant. HEK293 SMN2-luciferase splicing reporter, luminescence, 30-36 h. Potency, µM (titrated, usually from 46.1 µM), inactives show top-dose activity change, positive = activation, most hits filed as activators. hit rate 2.8% among 210,000. AID 1458; further: % of control where 0% means no effect; nearly all actives have a fitted effect of over 55% in size
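qHTS luciferase splicing reporter: luminescence rises when SMN2 exon 7 is included in transfected HEK293 cells. Compound exposure lasted 30-36 h at 37C, with 4.5 mM final sodium butyrate as control, followed by a ONE-Glo read.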
NPC1 prom act – NPC1 promoter activation; Huh7 NPC1 promoter luciferase reporter, 24 h; Potency, µM (top dose mostly 9.22 µM), inactives show at the highest dose activation, usual class: activators; hit rate 2.4% among 320,000; further: % of control where 0% means no effect; nearly all actives have a fitted effect of over 60% in size
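Quantitative HTS used a cell-based reporter: Huh7 cells stably bearing the NPC1 promoter upstream of luciferase were treated with compounds for 24 h, and promoter activation was read as luminescence.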
Numbers without * were called inactive; ? = inconclusive; . = no result shown; [ ] = dose if it differs, or a comment. The call rests on the fitted dose curve; in most records, active means well fitted curve in the direction sought with a large enough effect; inconclusive means small, poorly fitted or top-dose-only effect, or another doubt; inactive means no such curve, though single readings can be large; an effect the other way counts as inactive or inconclusive. Potency means the concentration at half of the fitted maximal effect.

SMILES	FLuc modulator	p53 reactivation	Rab9 prom act	ELG1 genotox	SMN2 splice enh	NPC1 prom act
O=C(Nc1nnc(S(=O)(=O)N2CCCC2)s1)c1ccccc1Cl	4.8µM*	10%	1%	-1%	.	-1%
CC1CCC(NC(=O)c2cc3c(s2)CCCC3)CC1 (stereo not given)	12µM*	?	?	?	.	?
CCC1CCc2c(sc(NC(=O)c3cnccn3)c2C(N)=O)C1 (stereo not given)	2.4µM*	14%	25%	15%	.	26%
O=[N+]([O-])c1ccc(/C=N/N2CCCCC2)cc1	9.5µM*	?	29%[1.84 µM]	?	.	2.5µM*
CC1=NN(c2ccc([N+](=O)[O-])cc2)C(=O)/C1=C\N(C)C	11µM*	21%	2%	?	5%	-1%
CC1=Nc2ccccc2/C1=C/c1sc(=S)n(-c2cccc(C(=O)O)c2)c1O	?	9%	0%	2%	-11%	-1%
Cc1cccc(C(=O)Nc2cccc(OCC(=O)O)c2)c1	15µM*	-1%	-8%	1%	.	-4%
CC(C)C[C@@H](CC(=O)N[C@@H](CCC(=O)O)CC(=O)O)NC(=O)[C@@H]1CNCC[C@H]1NC(=O)C[C@H](CCCN)NC(=O)C[C@H](CO)NC(=O)[C@@H]1CCCC[C@H]1N	.	.	.	.	11%	.
CC(=O)c1ccc(NC(=O)CN2C(=O)/C(=C/C=C/c3ccccc3)SC2=S)cc1	?	5%	3%	4%	22%	-1%
CC(C)(C)c1ccc(/C=C/C(=O)N2CCN(c3ncccn3)CC2)cc1	24µM*	14%	-3%	-3%	-4%	-3%
Cc1nn(-c2ccc(Cl)c(Cl)c2Cl)c(=O)c2ccccc12	2%	-4%	3%	-3%	-12%	-3%
CSc1ccc(-c2nnn(Cc3ccc(Br)cc3)n2)cc1	?	24%	16%	?	10%	15%
COc1ccc(C(=O)NCc2csc(-c3cccs3)n2)cc1	-2%	-4%	-2%	-4%	.	0%
Nc1cc(=O)[nH]c(SCC(=O)Nc2ccccc2-c2ccccc2)n1	-1%	1%	12%	6%	0%	-6%
COCCN1CCN(C(=O)c2cc(COc3ccc(Cl)cc3OC)on2)CC1	11µM*	21%	3.2µM*	21µM*	.	?
Nc1nc(-c2ccccc2)cc(N2CCCCC2)n1	4%	-1%	-6%	2%	6%	-3%
CC[n+]1ccccc1/C=C/c1ccc(N(C)C)cc1	-10%	-2%	-34%	-2%	-54%	-40%
O=C1N(c2ccccc2)C(c2ccccc2)C12CCCCC2 (stereo not given)	.	4%	.	1%	.	.
Cc1ccc(S(=O)(=O)NNC(=O)c2ccc(NC(=O)C3CC3)cc2)cc1	2%	2%	-1%	8%	.	-2%
Cc1ccc(OCc2cc(C(=O)N(C)CCc3ccccn3)no2)cc1C	13µM*	?	3.5µM*	10%[9.26 µM]	.	?
COC(=O)[C@@H]1[C@@H](C)N(CCc2cc(OC)c(OC)c(OC)c2)C(=O)N[C@H]1c1ccccc1	.	.	.	.	-2%[9.22 µM]	.
Cc1ccccc1C(=O)Oc1ccc(Sc2ccc(O)cc2)cc1	?	22%	-6%	?	.	1%
O=c1[nH]c(N/N=C/c2ccccc2)nc2ccccc12	6µM*	?	2.2µM*	2.3µM*	14µM*	3.2µM*
CCOc1ccccc1C(=O)N1CCc2cc(OC)c(OC)cc2C1COc1ccc2c(C)cc(=O)oc2c1 (stereo not given)	-5%	.	.	.	-4%	.
COc1ccc(CCC(=O)Nc2cccc(Cl)c2)cc1	?	8%	2%	-1%	25%	-7%
SMILES	FLuc modulator	p53 reactivation	Rab9 prom act	ELG1 genotox	SMN2 splice enh	NPC1 prom act
CCNC(=O)N1C(=O)C2(OCCO2)c2ccccc21	3%	2%	-10%	3%	-6%	-2%
COc1ccc(C2=NOC(C(=O)N3CCOCC3)C2)cc1OC (stereo not given)	-1%	12%	16%	7%	13%	15%
COc1ccc(N(Cc2cccs2)C(=O)Nc2cccc(Cl)c2)cc1	-1%	.	.	.	.	.
Cc1cc(=O)oc2cc(NC(=O)c3ccnn3C)ccc12	?	18%	4µM*	16µM*	.	2.8µM*
c1ccc(-c2csc(NC3CCCCC3)n2)cc1	1.7µM*	?	1µM*	5.2µM*	.	0.79µM*
COc1ccc(NC(=O)c2ccc3ccccc3c2)cc1	0.85µM*	18%	0.71µM*	2.3µM*	.	0.71µM*
O=C(c1ccccc1)c1cnc(Nc2ccccc2Cl)s1	1.9µM*	12%	1.3µM*	?	20µM*	1µM*
O=C(CN1CCN(c2ccccc2O)CC1)Nc1ccc2c(c1)OCCCO2	0%	7%	16%	2%	.	0%
CCC(=O)Nc1cccc(-c2cnc3ccccc3n2)c1	19µM*	?	?	?	19%	?
Cc1ccc(CSc2nnc(NC(=O)C3=COCCO3)s2)cc1	27µM*	18%	3%	9%	.	10%
CCSc1nnc(NC(=O)CSc2nc3c(cc2C#N)CCCC3)s1	12µM*	5%	3.2µM*	13%	7.9µM*	1.8µM*
c1cnc(N2CCN(c3ncnc4c3oc3ccccc34)CC2)nc1	-1%	6%	8%	12%	.	-2%
Cc1noc(C)c1COc1cccc(C(=O)Nc2ccc(OCc3ccccc3)cc2)c1	8.5µM*	13%	-1%	-10%	-8%	0%
Cc1cccc(C(=O)Nc2cccc(C(=O)N/N=C/c3cccc(C)n3)c2)c1	17µM*	1%	2%	-1%	.	1%
O=C(O)CCc1ccc(-c2ccccc2)n1CC(=O)Nc1ccccc1C(F)(F)F	-6%	.	.	.	15%	.
Cc1cccc(NCc2ccc(N(C)C)cc2)n1	11µM*	28%	?	18µM*	.	?
Cc1nn(Cc2ccccc2)c(C)c1C(=O)N1CCN(S(=O)(=O)/C=C/c2ccccc2)CC1	4%	-3%	3%	-2%	.	-3%
O=C(CCCN1C(=O)/C(=C/c2ccccc2Cl)SC1=S)NNC(=O)c1cccnc1	13µM*	-6%	-11%	-5%	.	-12%
O=c1oc(Nc2ccccc2F)nc2ccccc12	9.5µM*	?	?	?	.	?
Fc1cccc2sc(Nc3nc4cc5c(cc4s3)OCO5)nc12	4.3µM*	?	3.2µM*	7.3µM*	5µM*	4µM*
NC(=O)C1CCN(C(=O)Nc2ccccc2)CC1	0%	6%	.	0%	3%	-1%
O=C(Nc1ccc(-c2n[nH]c(=S)o2)cc1)c1ccccc1Cl	11µM*	.	22%	11%	.	19%
O=C(COC(=O)c1cnccn1)c1ccc(-c2ccccc2)cc1	?	-1%	-5%	2%	.	-1%
COc1ccc(NC(=O)CN2CCN(Cc3ccc(F)cc3)S2(=O)=O)cc1Cl	-1%	.	.	.	.	.
